Rows were chosen to be rich in hits. Some 5.4% of all compounds tested hit in one or more screens of this group.
MIN6 prolif: inducers of MIN6 beta-cell proliferation, primary screen, ATP luminescence, uHTS. MIN6 cells proliferation, ATPlite luminescence, 48 h; cells starved in 0.2% serum; 100% = growth in 10% serum. 0.29% of 330,000 active. proliferation, % at 10 µM;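 active means compounds whose signal lies at least 3.5 SD above the mean of all wells on their plate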;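 further: 0% = DMSO-treated cells in low-serum medium and 100% = 10% serum control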
M18AAP inhibitor: PfM18AAP inhibitors, malaria aminopeptidase, primary screen, biochemical, QFRET, recombinant enzyme; M18 aspartyl aminopeptidase (Plasmodium falciparum 3D7); H-Glu-NHMec fluorogenic cleavage; 1.2% of 290,000 active; inhibition, % at 7.35 µM;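 active means inhibition above the campaign mean inhibition over all tested compounds plus 3 SD, cut at about 28% in these data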;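 further: 0% = plate median of test compound wells and 100% = 2 mM ZnCl2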
GASC-1 inh: inhibitors of GASC-1 histone demethylase, primary screen, biochemical, fluorescence, DELFIA europium | Lysine-specific demethylase 4C (Homo sapiens), Q9H3R0 | GST-JMJD2C(1-420) H3K9me3 demethylation | inhibition, % at 2.35 µM | 0.069% of 330,000 active | AID 2099, 2009;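 active means more than half of a compound's replicate wells show inhibition beyond 50%, single wells judged on their own value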;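 further: signal counts dimethyl H3K9 product captured on neutravidin plate; 0% = median of DMSO wells and 100% = 0.3 times that DMSO median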
Target sequence (Q9H3R0 1-420 limits assumed): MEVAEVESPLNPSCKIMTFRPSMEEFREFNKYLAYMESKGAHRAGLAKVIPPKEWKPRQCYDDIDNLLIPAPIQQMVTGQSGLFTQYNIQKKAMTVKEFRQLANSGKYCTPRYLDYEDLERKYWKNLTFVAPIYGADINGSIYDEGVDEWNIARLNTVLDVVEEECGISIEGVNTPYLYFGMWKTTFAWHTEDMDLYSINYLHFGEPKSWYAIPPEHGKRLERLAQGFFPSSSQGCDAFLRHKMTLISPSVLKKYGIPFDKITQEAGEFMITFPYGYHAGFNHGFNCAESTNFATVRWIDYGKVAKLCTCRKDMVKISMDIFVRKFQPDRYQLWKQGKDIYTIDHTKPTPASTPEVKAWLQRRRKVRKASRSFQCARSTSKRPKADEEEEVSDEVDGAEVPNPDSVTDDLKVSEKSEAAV
ALR H2O2 inh: inhibitors of human ALR sulfhydryl oxidase, primary screen, biochemical, H2O2 detection, HRP-luminol luminescence, single point. FAD-linked sulfhydryl oxidase ALR (Homo sapiens), P55789. purified ALR, DTT oxidation. inhibition, % (no concentration beside the values). 3.8% of 290,000 active. AID 485317, 2010;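 active means mean replicate inhibition above about 79%, with every replicate also reaching it, limit read from the data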
Target sequence (P55789 whole entry, looked up): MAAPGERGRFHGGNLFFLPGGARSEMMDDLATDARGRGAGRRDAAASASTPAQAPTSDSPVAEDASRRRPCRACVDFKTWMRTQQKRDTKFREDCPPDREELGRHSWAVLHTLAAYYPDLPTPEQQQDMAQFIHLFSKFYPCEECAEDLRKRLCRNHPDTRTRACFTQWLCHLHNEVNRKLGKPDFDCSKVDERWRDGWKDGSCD
SMARCA2 activ: SMARCA2 (BRM) function activators, primary screen, cell-based, luminescence, high throughput; 1% of 370,000 active; activation, % at 9.1 µM; MG213 cells, MMTV-luciferase reporter, dexamethasone, overnight; in the data active means activation above about 7.8%;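 further: 0% = vehicle wells and 100% = reference activator wells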
Exocytosis inh: LAMP-1 surface exposure blockers, TALL-104 cells – cell-based, flow cytometry, MLPCN library, primary screen; inhibition, % at 10 µM; AID 651702, 2012; TALL-104 LAMP-1 surface exposure; cells stimulated with thapsigargin and PMA; 0.66% of 360,000 active;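 active means inhibition above about 55%, limit read from the data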
SMARCA2 conf: SMARCA2 (BRM) function activators, confirmation, cell-based, luminescence, triplicate; activation, % at 9.1 µM; 30% of 3,500 active; shares compounds with SMARCA2 activ; MG213 cells, MMTV-luciferase with dexamethasone, overnight; MG213 cells expressing E1A, Rb sequestered; DMSO wells 0%, reference activator 100%;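 active means activation above its plate's cutoff, the mean activation of tested wells plus 3 SD, cut at about 7.9% in these data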
GAL4-VP16 Luc: GAL4-VP16 luciferase reporter activation, counter-screen for SMARCA2 (BRM) activator project, cell-based, pG5luc, luminescence, high throughput | shares compounds with SMARCA2 activ | HEK293 GAL4-VP16 pG5luc reporter; scaled: DMSO wells 0%, SAHA wells 100% | activation, % at 9.1 µM | 41% of 3,500 active | AID 686939, 2013;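 active means activation above the solvent-only control well mean plus 3 SD, averaged across control plates, cut at about 5.2% in these data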
Active calls of the source: *.

`COc1cc(/C=C/C(=O)OCC(=O)NC2CCS(=O)(=O)C2)ccc1O` (stereo unspecified) gave MIN6 prolif 0, M18AAP inhibitor -8, GASC-1 inh -5, SMARCA2 activ -2 and Exocytosis inh -5.
`Nc1nc2c(ncn2[C@@H]2O[C@H](C(=O)NCCCN3CCCC3=O)[C@@H](O)[C@H]2O)c(=O)[nH]1` gave SMARCA2 activ -2.
For CCCOc1ccc(/C(O)=C2\C(=O)C(=O)N(c3ccccn3)C2c2ccccc2F)cc1C (stereo unspecified) the results were MIN6 prolif -4, M18AAP inhibitor 3, GASC-1 inh -1, ALR H2O2 inh 12, SMARCA2 activ 15*, Exocytosis inh -3, SMARCA2 conf 5 and GAL4-VP16 Luc 4.
For CC(=O)Nc1ccc(-c2cn3cc(C)ccc3n2)cc1 the results were MIN6 prolif 0, M18AAP inhibitor -1, GASC-1 inh -4, ALR H2O2 inh -9, SMARCA2 activ 8.1*, Exocytosis inh -2, SMARCA2 conf 7 and GAL4-VP16 Luc 11*.
CC1(C(=O)NS(=O)(=O)c2ccc(Cl)cc2)CCN1C(=O)CCC1CCCC1 (stereo unspecified) was read as SMARCA2 activ -2 and Exocytosis inh 12.
For CCCCOc1ccc(C(=O)NC2CCCCN(Cc3ccccc3C)C2=O)cc1 (stereo unspecified) the results were SMARCA2 activ -3.
Cc1ccc(O)c(NC(=O)c2noc(C(C)C)c2[N+](=O)[O-])c1 was read as MIN6 prolif -4, M18AAP inhibitor 20, GASC-1 inh -7, SMARCA2 activ 9.0*, Exocytosis inh -6, SMARCA2 conf 6 and GAL4-VP16 Luc 1.
For CCCCOCCCNC(=O)C[C@H]1C[C@@]2(C(=O)OC)C(=C[C@H](C3CCCC3)O[C@@H]2C)N(Cc2ccco2)C1=O the results were SMARCA2 activ -2.
For Cc1cccc(NC(=S)NNC(=O)c2csc(C)c2)c1 the results were MIN6 prolif 0, M18AAP inhibitor 8, GASC-1 inh -2, ALR H2O2 inh 85*, SMARCA2 activ 9.2*, Exocytosis inh 5, SMARCA2 conf 8.0* and GAL4-VP16 Luc 7.5*.
CCC(=O)N1N=C(c2c(-c3ccccc3)c3cc(Cl)ccc3[nH]c2=O)CC1c1ccco1 (stereo unspecified) was read as MIN6 prolif -3, M18AAP inhibitor 6, GASC-1 inh -30, ALR H2O2 inh 2, SMARCA2 activ 10*, Exocytosis inh 0, SMARCA2 conf -3 and GAL4-VP16 Luc 0.
For O=C(Nc1cc(-c2ccccc2)[nH]n1)c1ccccc1F the results were MIN6 prolif -2, M18AAP inhibitor 0, GASC-1 inh 5, ALR H2O2 inh 49, SMARCA2 activ 9.3*, Exocytosis inh -2, SMARCA2 conf 3 and GAL4-VP16 Luc 10*.
Screening Nc1nc2c(C(=O)N3CCOCC3)nnn2c2ccccc12 returned MIN6 prolif 0, M18AAP inhibitor 2, GASC-1 inh -7, ALR H2O2 inh -9, SMARCA2 activ 11*, Exocytosis inh 6, SMARCA2 conf 6 and GAL4-VP16 Luc 9.1*.
Screening CCOc1ccc(NC(=O)Nc2cccc(C(=O)O)c2)cc1 returned MIN6 prolif -5, M18AAP inhibitor 7, GASC-1 inh 113, ALR H2O2 inh -9, SMARCA2 activ 11*, Exocytosis inh -2, SMARCA2 conf 7 and GAL4-VP16 Luc 9.3*.
C=CCn1c(COc2ccccc2)nnc1SCC(=O)Nc1ccc(Oc2ccccc2)cc1 was read as SMARCA2 activ -2.
O=C(NCc1cccc(C(F)(F)F)c1)c1csc([C@H]2C[C@H](O)[C@@H](CO)O2)n1 was read as SMARCA2 activ -5 and Exocytosis inh -1.
For CCOC(=O)[C@@]12CN(C(=O)OC(C)(C)C)CC=C1N(Cc1ccc(OC)cc1)C(=O)[C@H]2CC(=O)N1CCOCC1 the results were SMARCA2 activ -4.
`COC(=O)[C@]12C[C@H](CC(=O)N3CCOCC3)C(=O)N(Cc3cccc4ccccc34)C1=C[C@H](C(C)(C)C)O[C@@H]2C` gave SMARCA2 activ -3.
For COc1ccc(C(=O)CSc2nnc(-c3ccccc3)n2-c2ccc(Cl)cc2)cc1 the results were SMARCA2 activ -2.
For C=CCN1C(=O)[C@H](CC(=O)N2CCN(C(=O)C3CC3)CC2)[C@@]2(C(=O)OCC)CCCC=C12 the results were SMARCA2 activ -2.
CCOC(=O)Cc1c(C)nc2c(-c3ccccc3)c(C)nn2c1C was read as MIN6 prolif 1, M18AAP inhibitor 5, GASC-1 inh 159, ALR H2O2 inh 8, SMARCA2 activ 12*, Exocytosis inh 1, SMARCA2 conf 2 and GAL4-VP16 Luc 1.
`Cc1nc(N2CCOCC2)nc(Oc2ccccc2)c1[N+](=O)[O-]` gave MIN6 prolif -3, M18AAP inhibitor -1, GASC-1 inh 11, ALR H2O2 inh 36, SMARCA2 activ 11*, Exocytosis inh -4, SMARCA2 conf 1 and GAL4-VP16 Luc -2.
Screening CCCC(=Nc1ccc(N)cc1)C1=C(O)C(C(=O)OC)C(C)(C)CC1=O (stereo unspecified) returned MIN6 prolif -5, M18AAP inhibitor 19, GASC-1 inh -17, ALR H2O2 inh 73, SMARCA2 activ 8.2*, Exocytosis inh -1, SMARCA2 conf -3 and GAL4-VP16 Luc 3.
`C=CCN1C(=O)/C(=C/c2ccc(OCC(=O)O)cc2)S/C1=N/c1nccs1` gave MIN6 prolif 0, M18AAP inhibitor 5, GASC-1 inh 7, SMARCA2 activ 2 and Exocytosis inh -2.
For COc1cc(O)c2c(=O)c(-c3ccc(O[C@@H]4O[C@H](CO)[C@@H](O)[C@H](O)[C@H]4O)cc3)coc2c1 the results were MIN6 prolif -3, M18AAP inhibitor -13, GASC-1 inh -2, ALR H2O2 inh -5, SMARCA2 activ 8.8*, Exocytosis inh inconclusive, SMARCA2 conf 13* and GAL4-VP16 Luc 9.1*.
C[C@H]1[C@H](c2ccccc2)Oc2cccc(NCCc3ccccc3)c2S(=O)(=O)N1Cc1cccc(F)c1 was read as SMARCA2 activ 1.

Screening data deposited in PubChem by several laboratories.
